Test results: PubChem BioAssay
The source made the active and inactive calls.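 Rule for the calls: active = visually confirmed hit in the image check and inhibition above 20%; inconclusive = visually confirmed hit but inhibition not above 20%; inactive = no visual hit in the image check.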

Test: endothelial E-selectin expression blockers – imaging, HUVEC, immunofluorescence, MLSMR starter and 10KST1 sets, primary screen (AID 487);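 for inhibition: signal is fraction of cell area covered by stained E-selectin grains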;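 for nuclei count: 100% = median nuclei count of all wells on the same plate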
Details: HUVEC TNFalpha-induced E-selectin immunofluorescence imaging, at 2 µM; inhibition: stronger effect = higher value; nuclei count: measured here: cell number, toxicity
In the case of `O=C(NC1=NCCS1)c1nc(-c2ccccc2)n(-c2ccccc2)n1`, the inhibition is reported as -60.7% (inactive) and the nuclei count is reported as 113%. With `CN(C)/C=N/c1ncnc2c1cnn2-c1ccc(C(F)(F)F)cn1` the inhibition was 21% (inactive) and the nuclei count was 114%. With `Cc1cc(=O)n(CCO)c(O)c1C#N` the nuclei count was 110% and the inhibition was -22.2% (inactive). For `CC(=O)c1ccc(OCC(O)CN2CCN(CCO)CC2)cc1` (stereo not drawn), the nuclei count was 113% and the inhibition was -19.7% (inactive). With `C=CCNC(=O)CSc1nc2sc(C)c(C)c2c(=O)[nH]1` the inhibition was 5.1% (inactive) and the nuclei count was 112%. With `O=S(=O)(NCc1cn2ccsc2n1)c1ccc2c(c1)OCCO2` the nuclei count was 72.2% and the inhibition was 51.6% (inactive). For `CC(=O)C(Sc1ncnc2c1nnn2-c1ccc(F)cc1)C(=O)N(C)C` (stereo not drawn), the inhibition was -51.7% (inactive) and the nuclei count was 114%. For `CCOCCc1nnc(NC(=O)c2ccc(OC)c(OC)c2)s1`, the nuclei count was 154% and the inhibition was -94.6% (inactive). With `CCCCNC(=O)CSc1nc2ccc(N3CCOCC3)cc2c(=O)n1CCc1ccccc1` the nuclei count was 110% and the inhibition was -18.8% (inactive). For `CC(=O)c1ccc(OC(=O)c2cccs2)cc1`, the inhibition was -41.6% (inactive) and the nuclei count was 105%. For `Cn1nnnc1SCC(=O)N1CCN(c2cccc(Cl)c2)CC1`, the inhibition was -206% (inactive) and the nuclei count was 115%. In the case of `COc1cc(C(c2sc3nc(C)nn3c2O)N2CC(C)CC(C)C2)cc(OC)c1OC` (stereo not drawn), the inhibition is reported as -18.2% (inactive) and the nuclei count is reported as 109%. With `O=C1C2C3C=CC(C3)C2C(=O)N1c1cccc(N2C(=O)C3C4C=CC(C4)C3C2=O)n1` (stereo not drawn) the nuclei count was 137% and the inhibition was -160% (inactive). In the case of `O=C(Nc1ccc(Cl)cc1C(=O)O)c1ccc2c(c1)C(=O)N(Cc1ccco1)C2=O`, the nuclei count is reported as 119% and the inhibition is reported as -34.4% (inactive).
